Data as given in ChEMBL document CHEMBL4888484, “Replenishing the malaria drug discovery pipeline: Screening and hit evaluation of the MMV Hit Generation Library 1 (HGL1) against asexual blood stage Plasmodium falciparum ,using a nano luciferase reporter read-out” (2022).
Hit rate of the full screen: of about 4,800 compounds, about 420 (8.8%) showed an effect of 50% or more. This excerpt belongs to a sample that is enriched for strong results. Where a SMILES comes first, the peptide text is derived from it. The star is where a group is joined. NHPhenethyl = c1ccc(CCN*)cc1

test system: Plasmodium falciparum; assay: Confirmatory screen in NF54 nanoGlo assay, in single point, at 2uM, 72h; format: functional, Erythrocyte; details: timepoint 72 hour

| Compound | % Inhibition [%] |
| --- | --- |
| O=C(C[C@H]1CCC(=O)N(CC2CC2)CC1)Nc1ccccc1F | 4 |
| COc1ccc(CC(=O)NCc2nnc3n2CCC3)cc1 | 12 |
| CC(C)c1nc(CN(C)[C@@H](C)C(=O)Nc2nccs2)cs1 | 22 |
| CC1([C@@](O)(C#CC[N+]2(C)CCCCC2)c2ccccc2)CCCC1 | 50 |
| Cn1ccc(NC(=O)c2n[nH]c3ccccc23)n1 | -12 |
| O=C1N[C@H]2C[C@@H](C(=O)NC[C@H]3O[C@H](CCOc4cc(-c5ccccc5)ccc41)CC[C@@H]3O)N(Cc1ccc(Cl)c(F)c1)C2 | -1 |
| CCC(=O)Nc1nc2ccc(NS(=O)(=O)Cc3ccccc3)cc2s1 | -5 |
| COc1ccc(C)cc1-n1ccc(C(=O)N2CCCc3c(C(N)=O)cccc32)n1 | -11 |
| COc1cc(N)ccc1OCC(F)F | 2 |
| COC(=O)c1cc(Cl)c(Cl)cc1N | -6 |
| Cc1nsc(N[C@@H]2C=C[C@H](CO)C2)n1 | -3 |
| CCCN1C(=O)c2ccccc2N2C(=O)CC[C@@]12C(=O)Nc1ccccc1 | 91 |
| O=C(NOCc1ccc(F)cc1)NC1CCCCC1 | -5 |
| CC(C)(C)[C@H]1CCc2c(sc(NC(=O)C3(F)C(F)(F)C(F)(F)C(F)(F)C(F)(F)C3(F)F)c2C#N)C1 | 50 |
| Cc1cc(C(=O)NCc2ccco2)nn1C(F)F | -13 |
| Cc1ccccc1[C@H]1CCN(c2ccc(NC(=O)c3ccc(Cl)cc3)c(C(=O)O)c2)C1 | -11 |
| C[C@@H](CN)N(C)c1ccnc2cc(Br)cnc12 | 98 |
| Cc1nc2ccccc2n1CCC(=O)N1CCN(Cc2ccc3c(c2)OCO3)CC1 | 2 |
| Cc1c(-c2ccc(F)cc2)[nH]c2ccc(CNc3nccc(N(C)C)n3)cc12 | 29 |
| CCOc1cc2c(cc1OC)[C@@H](N)CC2=O | 1 |
| O=C(Nc1nncs1)NC(C1CC1)C1CC1 | 0 |
| COc1ccc(-c2[nH]ncc2C(=O)NCC2CCCCC2)cc1OC | 2 |
| O[C@@H](Cc1ccc2ccccc2n1)c1ccccc1 | -5 |
| Cc1ccc(N2C[C@@H](c3nnc(NC(=O)Cc4ccc(Cl)cc4)o3)CC2=O)cc1 | -13 |
| COC(=O)C1=C(C(=O)OC)SC(=C2C(=S)C(C)(C)N(C(=O)c3cccnc3)c3c(C)cc(C)cc32)S1 | 4 |

| Compound | % Inhibition [%] |
| --- | --- |
| Cn1c(-c2ccc(Br)cc2)c[n+](CC(=O)c2ccc(Br)cc2)c1N | -8 |
| C1CCC(Nc2nc3nonc3nc2N2CCCCC2)CC1 | 1 |
| CC(C)c1ccc(Oc2cnn(-c3cccc(Cl)c3)c(=O)c2Nc2cccc(C(=O)NC3CC3)c2)cc1 | 48 |
| O=c1c2ccccc2nc2cc(-c3ccc(O)cc3)c(-c3ccccc3)nn12 | 53 |
| CC(C)c1ccc(-c2nn3c(C4CCN(S(C)(=O)=O)CC4)nnc3s2)cc1 | -20 |
| COc1ccccc1-n1cnc2cc(C(=O)N3CCCC3)ccc2c1=O | -4 |
| O=C(NC1CCN(Cc2ccccc2)CC1)c1cn[nH]c1-c1ccccc1 | -3 |
| O=C(Nc1cc(N2CCCS2(=O)=O)ccc1O)c1cccc(Oc2cccc(C(F)(F)F)c2)c1 | 100 |
| CC(C)(C)OC(=O)N1CCc2ncn(Cc3ccc(F)cc3)c(=O)c2C1 | -7 |
| Cc1nn(-c2ccccn2)c(O)c1C(c1ccccc1)c1c(C)nn(-c2ccccn2)c1O | 90 |
| COc1ccc(C)cc1NC(=O)C[C@H]1CCN(S(C)(=O)=O)C1 | 0 |
| Cc1ccc(S(=O)(=O)Nc2c(S(=O)(=O)c3ccc(C)cc3)c3nc4ccccc4nc3n2CCC(C)C)cc1 | 98 |
| O=C(CCn1c(=O)[nH]c2ccsc2c1=O)NCc1ccccc1 | 37 |
| C[C@H](NC(=O)c1nnn(C)c1C(F)(F)F)c1cscn1 | 7 |
| COc1cc2c(cc1OC)C(Nc1cc(C)ccc1C)=NC(C)(C)C2 | -7 |
| O=C1CCc2[nH]c(=O)n(C3CCCCC3)c(=O)c21 | 4 |
| CCC[C@H](NC(=O)c1ccc(Cl)o1)c1nnn[nH]1 | 6 |
| O=C(c1ccccc1)n1c(=O)n(C(=O)c2ccccc2)c2ccccc21 | 6 |
| CCOc1cc(=O)c(C(=O)N2CCC(C(N)=O)CC2)nn1-c1ccc(F)cc1 | -6 |
| CCOC(=O)c1nc(-c2cccnc2)cs1 | -12 |
| COc1ccc(-c2nccn3cc(C(=O)NCC(C)C)nc23)cc1 | -2 |
| NC(=O)CN1CCC2(CC1)NC(c1ccc(OC(F)(F)F)cc1)=NO2 | 0 |
| O=C(CCc1ccccc1)N[C@@H](c1ccccc1)c1ccc2c3c(cccc13)CC2 | -12 |
| CC(C)c1nc(O)cc(CN2CCCCC2)n1 | -8 |
| COc1ccc(N(C(=O)c2ccccc2)C2CC(C)N(C(=O)c3ccccc3)c3cc(OC)c(OC)cc32)cc1OC (configuration not stated) | -1 |

| Compound | % Inhibition [%] |
| --- | --- |
| Cc1cc2nnc(-c3nc4ccccc4[nH]3)c(N)n2n1 | -10 |
| Cc1cccc(CN2C(=O)[C@@H]3CCCN3c3ccc(C#N)cc32)c1 | 0 |
| Cc1nc2c(sc(=S)n2-c2ccc(Cl)c(Cl)c2)c(=O)[nH]1 | -2 |
| O=C1CC(C(=O)N2CCCCC2c2nc(-c3ccccc3)c[nH]2)CN1 (configuration not stated) | 3 |
| CCN(c1ccc(C(=O)N(C)C2(C#N)CCC2)cc1)C(C)C | -3 |
| COC(CNC(=O)OC(C)(C)C)CC(=O)NC1CC(C)CCC1C(C)C (configuration not stated) | -7 |
| CCOc1ccc(-c2cc(NC(=O)c3cc(-c4cccnc4)nc4ccccc34)on2)cc1OCC | 94 |
| Cc1occc1C(=O)NC1(c2ccccc2)CCOCC1 | -5 |
| CCN1CCN(c2nc(O)c3c(n2)NC(=O)C[C@H]3c2cccc(F)c2)CC1 | -11 |
| O=C(NCC1CCCCC1O)c1cnn2ccncc12 (configuration not stated) | -12 |
| CC(C)Nc1nc2nonc2n2cnnc12 | 69 |
| CNC(=O)CCS(=O)(=O)CCCC(=O)Nc1c(C)cc(C)cc1C | -14 |
| O=C(Nc1[nH]c(=O)ncc1F)c1cc(F)c(F)cc1Br | 95 |
| C[C@H]1CCC[C@@H](NCCc2ccccc2)CCC/C=C/c2cc(O)cc(O)c2C(=O)O1 | 77 |
| COc1ccc(S(=O)(=O)N(C2CCCCC2)C2CCCCC2)cc1 | -11 |
| CCCCC12CN(S(=O)(=O)c3ccccc3)CC(C)(CN(S(=O)(=O)c3ccccc3)C1)C2=O | -5 |
| CCN1CCC(CCNC(=O)c2cc3c(s2)N(CC)CCCC3)CC1 | -7 |
| CN(C)c1ccc(-c2nc([C@H]3CCOC3)cs2)cc1 | 6 |
| Cc1ccc(CC(=O)N2CCC(NC(=O)OC(C)(C)C)CC2C)o1 (configuration not stated) | -7 |
| COc1ccccc1Cn1cnc2c1c(=O)n(C1CCCCC1)c(=O)n2-c1ccccc1Cl | 83 |
| COc1ccc(CC(=O)N(c2ccccc2)c2ccccc2)cc1 | 21 |
| CC(C)Oc1cccnc1C(=O)N(C)c1cnn(C)c1 | -5 |
| CCOc1ccc(NC(=O)c2cnc(N(Cc3ccccc3)C(C)C)nc2N)cc1 | -15 |
| COc1ccc(S(=O)(=O)N2CCC(c3cc(N)on3)CC2)cc1Cl | 46 |
| Cn1c(=O)c2c(-c3ccc(Cl)cc3)n(-c3cccc4cccc(N)c34)cc2n(C)c1=O | 91 |

| Compound | % Inhibition [%] |
| --- | --- |
| O=C(NCCN1CCCCC1)c1n[nH]c2c1CCc1ccccc1-2 | 1 |
| CCc1ccc(CN2C(=O)c3c(C(=O)OC)ncn3C[C@@]2(C)C(=O)NC2CCCC2)cc1 | -6 |
| Cc1cnc(C(=O)N2CCC[C@H]2c2nc(C3CCOCC3)no2)cn1 | 0 |
| COc1ccc(NC(=O)Cn2c(C(F)(F)F)nc3cc4c(cc32)OCCCO4)cc1 | 4 |
| CC1CC1NC(=O)C(NS(C)(=O)=O)C(C)(C)C (configuration not stated) | 8 |
| Cn1c(N)c(S(=O)(=O)N2CCN(c3ccccc3Cl)CC2)c(=O)n(C)c1=O | 61 |
| O=C(CCC(=O)Nc1cccnc1)NCc1ccc2c(c1)OCO2 | -2 |
| Cc1ccc(CN2CCN(C[C@@H](O)Cn3c4ccccc4n4c(=O)cc(C)c(C#N)c34)CC2)c(C)c1 | 89 |
| CC1C=CC2C(=O)N(CC(F)(F)F)C(=O)C2C1C(=O)N1CCC(Cc2ccccc2)CC1 (configuration not stated) | -3 |
| Cn1n[n+](CC(=O)Nc2ccccc2Cl)c2ccccc21 | -5 |
| Cc1ccc(S(=O)(=O)Nc2c(S(=O)(=O)c3ccccc3)c3nc4ccccc4nc3n2CCc2ccccc2)cc1 | 97 |
| CC[C@@H](CO)NC(=O)Nc1cccc(C)c1 | 5 |
| CCOc1cc(CNCCCn2ccnc2)ccc1OCc1ccccc1 | 21 |
| COc1cc(OC)c(NC(=O)COc2ccccc2-c2nc3ccccc3s2)cc1Cl | 0 |
| Cc1nn(CCC(=O)NC2CCCC2)cc1Br | -10 |
| COc1cc(CNCCN2CCOCC2)ccc1OCc1cccc(C)c1 | -2 |
| O=C(c1cc(-c2ccncc2)on1)N1CCOC2(CCCCCC2)C1 | -6 |
| CCOCCCNC(=O)c1ccc(-c2ccc3c(c2)CCN3C(C)=O)cc1 | -2 |
| Cc1cc(C)n(-c2ccc(CN3C(=O)NC4(CCCC4)C3=O)cc2)n1 | -4 |
| Cn1c(N2CCN(Cc3ccc4c(c3)OCO4)CC2)cc(=O)n(C)c1=O | -12 |
| C[C@H](C(=O)NCc1cc(F)cc(F)c1)C1CCOCC1 | -5 |
| CC(N)C(=O)NC(C)C(=O)NCCc1ccccc1 (stereo not drawn) (H-Ala-Ala-NHPhenethyl; configuration not given here) | -5 |
